Of roughly 8,800 targets only a part is listed; those with a hit were picked by preference. About 0.5% of all pairs of compound and target were hits.
compound: COC(=O)[C@H](CCSC)NC(=O)C1=C(C=C(C=C1)NC[C@H](CS)N)C2=CC=CC=C2; assay: log2 fold change, soluble protein after heating vs DMSO (PISA); higher = thermal stabilisation; K562 lysate, 10 uM; active = over 0.2 and 3.5 SD of the protein, either way, in both replicates (recomputed)
Outline: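 The values are log-two fold changes in thermal stability compared with solvent controls and come from duplicates. They were obtained by TMTpro 16plex LC-MS/MS, with channel sums equalised, on the supernatant after 21,000xg for 90 min. That supernatant came from crude K562 extract at 1 mg/mL protein treated with 10 μM compound for 30 min, heated for 3 min across 48°C-58°C, pooled and brought to 0.5% NP-40 at 4°C.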

UniProt Q9NTN9, sequence (Q9NTN9 whole entry, looked up): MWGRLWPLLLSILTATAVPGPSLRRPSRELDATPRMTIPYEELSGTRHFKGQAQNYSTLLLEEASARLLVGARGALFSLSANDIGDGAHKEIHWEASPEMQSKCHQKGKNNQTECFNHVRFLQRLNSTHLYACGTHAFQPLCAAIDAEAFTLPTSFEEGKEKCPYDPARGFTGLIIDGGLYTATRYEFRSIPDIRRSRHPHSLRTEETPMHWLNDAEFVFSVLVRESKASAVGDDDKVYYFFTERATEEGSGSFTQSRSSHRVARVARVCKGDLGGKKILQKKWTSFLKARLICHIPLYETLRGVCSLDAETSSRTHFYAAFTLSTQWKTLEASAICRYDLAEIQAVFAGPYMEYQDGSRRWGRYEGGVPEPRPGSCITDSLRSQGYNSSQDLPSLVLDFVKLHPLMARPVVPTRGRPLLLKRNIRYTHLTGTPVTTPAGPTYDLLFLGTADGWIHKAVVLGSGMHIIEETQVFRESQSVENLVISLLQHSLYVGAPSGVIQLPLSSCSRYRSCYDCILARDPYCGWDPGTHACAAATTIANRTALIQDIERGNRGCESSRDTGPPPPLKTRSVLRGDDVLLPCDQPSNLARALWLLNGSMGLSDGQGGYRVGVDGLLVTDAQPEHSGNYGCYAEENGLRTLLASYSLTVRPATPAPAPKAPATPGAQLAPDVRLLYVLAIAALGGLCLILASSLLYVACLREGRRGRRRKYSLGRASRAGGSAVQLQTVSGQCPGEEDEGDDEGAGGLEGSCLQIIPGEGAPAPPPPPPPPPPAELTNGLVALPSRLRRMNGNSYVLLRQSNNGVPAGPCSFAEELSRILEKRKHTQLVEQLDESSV
UniProt Q6PCD5, sequence (Q6PCD5 whole entry, looked up): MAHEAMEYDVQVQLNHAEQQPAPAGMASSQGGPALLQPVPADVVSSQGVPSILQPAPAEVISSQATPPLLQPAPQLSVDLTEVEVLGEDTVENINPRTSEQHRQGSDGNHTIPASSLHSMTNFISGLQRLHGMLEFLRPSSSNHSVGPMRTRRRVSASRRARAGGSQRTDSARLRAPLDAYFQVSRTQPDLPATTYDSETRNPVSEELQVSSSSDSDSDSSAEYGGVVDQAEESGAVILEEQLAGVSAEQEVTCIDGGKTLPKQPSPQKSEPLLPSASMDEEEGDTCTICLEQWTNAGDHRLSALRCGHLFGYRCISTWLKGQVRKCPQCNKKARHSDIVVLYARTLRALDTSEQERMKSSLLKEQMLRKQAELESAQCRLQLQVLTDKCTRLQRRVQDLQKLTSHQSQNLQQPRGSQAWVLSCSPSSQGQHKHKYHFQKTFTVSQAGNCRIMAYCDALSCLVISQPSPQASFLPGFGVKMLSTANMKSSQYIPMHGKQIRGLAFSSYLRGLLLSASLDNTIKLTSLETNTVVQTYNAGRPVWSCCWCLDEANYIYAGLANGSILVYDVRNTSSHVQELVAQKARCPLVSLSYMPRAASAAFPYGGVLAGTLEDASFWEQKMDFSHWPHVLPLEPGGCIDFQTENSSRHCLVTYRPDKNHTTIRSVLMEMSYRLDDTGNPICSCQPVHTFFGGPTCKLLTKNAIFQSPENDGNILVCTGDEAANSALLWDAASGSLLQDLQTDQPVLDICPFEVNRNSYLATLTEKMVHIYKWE
UniProt Q9UPW6, sequence (Q9UPW6 whole entry, looked up): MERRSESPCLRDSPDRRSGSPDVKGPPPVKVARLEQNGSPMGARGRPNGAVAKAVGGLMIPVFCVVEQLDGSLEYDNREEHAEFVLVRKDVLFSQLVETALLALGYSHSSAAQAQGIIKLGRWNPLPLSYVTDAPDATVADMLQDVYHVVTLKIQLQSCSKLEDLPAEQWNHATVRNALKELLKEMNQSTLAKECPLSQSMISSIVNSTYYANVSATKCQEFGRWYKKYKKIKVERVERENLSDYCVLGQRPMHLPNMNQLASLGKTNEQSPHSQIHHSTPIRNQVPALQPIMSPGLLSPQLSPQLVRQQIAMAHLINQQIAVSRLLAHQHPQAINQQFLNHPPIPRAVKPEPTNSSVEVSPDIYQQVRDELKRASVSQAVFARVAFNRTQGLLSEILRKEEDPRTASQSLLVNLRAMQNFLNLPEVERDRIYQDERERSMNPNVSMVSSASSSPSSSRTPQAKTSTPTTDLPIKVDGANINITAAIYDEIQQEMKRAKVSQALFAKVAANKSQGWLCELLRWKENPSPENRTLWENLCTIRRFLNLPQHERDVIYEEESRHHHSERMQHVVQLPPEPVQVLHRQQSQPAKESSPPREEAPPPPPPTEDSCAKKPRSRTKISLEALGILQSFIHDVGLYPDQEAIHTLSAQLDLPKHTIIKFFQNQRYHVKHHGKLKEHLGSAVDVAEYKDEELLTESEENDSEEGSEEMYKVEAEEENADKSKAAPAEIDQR
UniProt Q7L0Q8, sequence (Q7L0Q8 whole entry, looked up): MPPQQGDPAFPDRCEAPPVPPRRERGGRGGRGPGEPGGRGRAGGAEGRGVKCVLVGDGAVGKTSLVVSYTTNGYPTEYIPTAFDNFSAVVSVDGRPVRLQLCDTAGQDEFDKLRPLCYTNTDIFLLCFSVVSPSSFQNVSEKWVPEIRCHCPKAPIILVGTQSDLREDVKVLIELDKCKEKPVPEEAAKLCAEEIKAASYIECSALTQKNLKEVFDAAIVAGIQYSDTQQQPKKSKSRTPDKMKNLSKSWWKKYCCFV
UniProt Q96E14, sequence (Q96E14 whole entry, looked up): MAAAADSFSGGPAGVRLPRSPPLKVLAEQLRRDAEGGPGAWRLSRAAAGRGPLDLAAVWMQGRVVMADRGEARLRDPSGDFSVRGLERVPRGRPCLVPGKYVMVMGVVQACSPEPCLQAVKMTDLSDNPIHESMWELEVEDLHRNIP
UniProt Q9BWG6, sequence (Q9BWG6 whole entry, looked up): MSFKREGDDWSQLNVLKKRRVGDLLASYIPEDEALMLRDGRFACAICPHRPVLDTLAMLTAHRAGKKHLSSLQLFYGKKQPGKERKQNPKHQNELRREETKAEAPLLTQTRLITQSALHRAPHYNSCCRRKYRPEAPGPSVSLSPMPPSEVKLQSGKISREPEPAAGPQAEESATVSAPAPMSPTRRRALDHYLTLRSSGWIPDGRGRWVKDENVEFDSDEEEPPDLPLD
UniProt O75943, sequence (O75943 whole entry, looked up): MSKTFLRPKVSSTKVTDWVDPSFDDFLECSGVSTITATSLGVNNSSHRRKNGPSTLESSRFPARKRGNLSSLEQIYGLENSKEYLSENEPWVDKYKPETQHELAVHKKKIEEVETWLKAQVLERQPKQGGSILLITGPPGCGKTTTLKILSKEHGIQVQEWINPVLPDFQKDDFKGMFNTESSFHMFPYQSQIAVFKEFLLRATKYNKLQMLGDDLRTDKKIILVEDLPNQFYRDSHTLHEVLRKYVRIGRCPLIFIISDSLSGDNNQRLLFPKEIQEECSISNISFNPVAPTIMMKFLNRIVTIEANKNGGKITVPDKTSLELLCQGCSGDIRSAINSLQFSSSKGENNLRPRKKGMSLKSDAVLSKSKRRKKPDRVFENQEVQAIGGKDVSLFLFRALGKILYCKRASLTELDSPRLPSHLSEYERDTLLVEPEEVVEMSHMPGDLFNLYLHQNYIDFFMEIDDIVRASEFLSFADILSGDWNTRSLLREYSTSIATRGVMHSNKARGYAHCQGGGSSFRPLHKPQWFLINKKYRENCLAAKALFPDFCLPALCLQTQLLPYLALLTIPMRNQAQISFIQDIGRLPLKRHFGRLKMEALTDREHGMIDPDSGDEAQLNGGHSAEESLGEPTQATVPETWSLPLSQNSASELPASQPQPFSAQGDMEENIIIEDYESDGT
UniProt O75582, sequence (O75582 whole entry, looked up): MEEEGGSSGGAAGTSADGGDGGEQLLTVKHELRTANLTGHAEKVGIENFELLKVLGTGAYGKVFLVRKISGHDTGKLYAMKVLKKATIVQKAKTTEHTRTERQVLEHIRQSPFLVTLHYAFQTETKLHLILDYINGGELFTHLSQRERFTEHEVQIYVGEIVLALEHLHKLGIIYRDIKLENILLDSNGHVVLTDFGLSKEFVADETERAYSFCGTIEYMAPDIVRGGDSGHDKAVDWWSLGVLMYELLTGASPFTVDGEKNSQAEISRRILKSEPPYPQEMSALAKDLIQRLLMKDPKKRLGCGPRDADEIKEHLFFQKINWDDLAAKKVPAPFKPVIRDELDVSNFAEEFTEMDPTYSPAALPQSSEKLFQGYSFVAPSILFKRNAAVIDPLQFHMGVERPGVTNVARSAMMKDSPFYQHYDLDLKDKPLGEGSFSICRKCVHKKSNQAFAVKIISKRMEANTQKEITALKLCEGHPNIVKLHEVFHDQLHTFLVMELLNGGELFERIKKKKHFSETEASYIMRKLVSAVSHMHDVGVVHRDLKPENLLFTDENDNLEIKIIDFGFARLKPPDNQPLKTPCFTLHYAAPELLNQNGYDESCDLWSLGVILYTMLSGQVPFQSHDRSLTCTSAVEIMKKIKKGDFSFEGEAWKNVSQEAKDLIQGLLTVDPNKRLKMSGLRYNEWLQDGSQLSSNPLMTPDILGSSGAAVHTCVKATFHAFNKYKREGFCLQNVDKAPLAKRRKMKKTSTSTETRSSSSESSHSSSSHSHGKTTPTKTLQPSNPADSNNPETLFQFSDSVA
UniProt Q8TC12, sequence (Q8TC12 whole entry, looked up): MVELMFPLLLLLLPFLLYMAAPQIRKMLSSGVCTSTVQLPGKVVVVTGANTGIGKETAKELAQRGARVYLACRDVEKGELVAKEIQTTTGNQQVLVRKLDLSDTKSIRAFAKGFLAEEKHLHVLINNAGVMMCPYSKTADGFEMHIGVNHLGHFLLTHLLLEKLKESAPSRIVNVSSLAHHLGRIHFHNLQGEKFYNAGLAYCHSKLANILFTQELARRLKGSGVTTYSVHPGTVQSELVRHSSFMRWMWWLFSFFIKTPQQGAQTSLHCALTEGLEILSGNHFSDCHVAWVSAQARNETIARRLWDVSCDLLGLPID

log2 fold change, inactive:
RUFY2 isoform 1 (UniProt Q8WXA3) -0.031
SATB2 (UniProt Q9UPW6) -0.022
RALGAPB isoform 3 (UniProt Q86X10) 0.107
SEMA4G isoform 2 (UniProt Q9NTN9) 0.215
SERAC1 (UniProt Q96JX3) -0.003
RNF17 (UniProt Q9BXT8) -0.032
QSER1, A0A3B3IRW6 0.183
RPS6KA5 (UniProt O75582) -0.005
RHOU (UniProt Q7L0Q8) 0.164
RNF2 (UniProt Q99496) -0.076
RAD17 (UniProt O75943) 0.026
RFWD3 (UniProt Q6PCD5) -0.052
S100A6 (UniProt P06703) 0.023
RYR1 (UniProt P21817) -0.087
SCNM1 (UniProt Q9BWG6) -0.311
RMI2 (UniProt Q96E14) -0.021
RECQL4 (UniProt O94761) 0.056
RDH11 (UniProt Q8TC12) 0.149

— the supplement of paper PMC10849652
